In the library only some 0.74% were active in any assay of this set; here they are far more common.
Vif-A3G inh: qHTS for Inhibitors of Vif-A3G Interactions: qHTS. DNA dC->dU-editing enzyme APOBEC-3G (Homo sapiens), Q9HC16. HeLa A3G-eYFP + Vif (tagged APOBEC3G with the HIV-1 protein that degrades it), YFP fluorescence, overnight. Potency, µM (titrated, usually from 46.1 µM), without a hit: at the highest dose activity, negative = active, hits mostly inhibitors. hit rate 0.076% among 410,000. AID 602310, 2012; further: potency means the concentration at half of the fitted maximal effect; on the % scale 0 is the no-effect control and ±100 the full control effect; nearly all actives have a fitted effect of over 60% in size
Target sequence (Q9HC16 whole entry, looked up): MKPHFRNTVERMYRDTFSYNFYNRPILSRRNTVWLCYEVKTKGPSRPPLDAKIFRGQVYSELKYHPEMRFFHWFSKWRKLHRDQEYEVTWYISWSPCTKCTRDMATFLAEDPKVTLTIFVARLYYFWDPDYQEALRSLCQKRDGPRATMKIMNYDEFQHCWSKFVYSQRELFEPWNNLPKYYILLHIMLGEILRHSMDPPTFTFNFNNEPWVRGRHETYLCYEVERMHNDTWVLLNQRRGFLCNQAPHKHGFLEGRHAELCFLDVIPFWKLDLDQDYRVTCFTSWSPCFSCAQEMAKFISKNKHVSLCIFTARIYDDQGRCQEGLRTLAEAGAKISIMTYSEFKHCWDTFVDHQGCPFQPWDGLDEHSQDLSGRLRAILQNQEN
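Read-out is eYFP fluorescence (Ex 488/Em 500-530) from Vif-expressing HeLa A3G-eYFP cells; more signal means A3G escaped Vif-mediated degradation. Cells plated overnight, compound pinned in, incubated overnight at 37 deg C.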
Vif-APOBEC3F blk: qHTS for Inhibitors of Vif-A3F Interactions: qHTS | HeLa A3F-eYFP + Vif (tagged APOBEC3F with the HIV-1 protein that degrades it), YFP fluorescence increase | Potency, µM (titrated, usually from 46.1 µM), inactives show top-dose activity, negative = active | hit rate 0.2% among 390,000; further: potency means the concentration at half of the fitted maximal effect; % of control where 0% means no effect; nearly all actives have a fitted effect of over 65% in size
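HeLa cells stably expressing A3F-eYFP plus Vif, plated and incubated overnight at 37 deg C, then exposed to compounds overnight at 37 deg C. Blocked degradation read as raised yellow fluorescence (Ex 488/Em 500-530).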
LDHA inh: qHTS assay for inhibitors of human lactate dehydrogenase. hit rate 0.15% among 480,000. L-lactate dehydrogenase A chain (Homo sapiens), P00338. purified LDHA, NADH/diaphorase-resazurin fluorescence; active compounds read low. activity change, % (values are at about 110 or 230 µM); in the data active means activity change below about -30%; inconclusive means mostly about -25% to -30%;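 further: plate controls were DMSO wells for no effect and wells without enzyme for full effect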
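Remaining NADH was detected by diaphorase (0.133 mg/mL) converting 37 µM resazurin to fluorescent resorufin, read at 0 and 20 minutes. The preceding 5-minute room-temperature reaction used 2 nM LDHA, 0.2 mM sodium pyruvate and 0.06 mM NADH at pH 7.4.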
PINK1 expr mod: A Quantitative High throughput Screen to Identify Chemical Modulators of PINK1 Expression; Potency, µM (top dose mostly 76.6 µM), inactives show at the highest dose activation (PINK1 increase), most hits filed as activators; PINK1 immunofluorescence, high-content cytometry, 24 h; hit rate 0.2% among 410,000; active means well fitted activation curve with a large enough effect; inconclusive means small, poorly fitted or top-dose-only effect; cell line not stated here; further: potency means the concentration at half of the fitted maximal effect; % of control where 0% means no effect; nearly all actives have a fitted effect of over 65% in size
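Compound titrations (5 concentrations, 24 h) on a stable cell line; DMSO and CCCP controls. Endpoint: fixed-cell PINK1 immunofluorescence with mitochondrial, cell and nuclear markers, scanned by microplate cytometer.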
Glioma ERSR ind: qHTS for Inducers of the Endoplasmic Reticulum Stress Response (ERSR) in Human Glioma: qHTS; U87-MG GRP78 promoter luciferase reporter, 16 h; Potency, µM, inactives show top-dose activation, usual class: activators; hit rate 0.02% among 420,000; further: potency means the concentration at half of the fitted maximal effect; series mostly up to about 76 µM; % of control where 0% means no effect; nearly all actives have a fitted effect of over 35% in size
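Stably transfected U87-MG human glioma cells carrying a GRP78-based luminescent sensor were seeded at 1000 cells/well, pin-dosed with compounds and incubated 16 h. Luciferase reagent was then added, and end-point luminescence was read after 10 min at room temperature.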
Akt phos inh: HTS Assay for Inhibitors of Akt Phophorylation: Primary Screen. Neuro2A IGF-stimulated pAkt S473 HTRF, 20 min; active compounds read low. activity change, % for hits at 50 µM. hit rate 0.32% among 360,000; in the data active means activity change below about -80%; inconclusive means mostly about -51% to -80%; further: on the % scale 0 is the no-effect control and ±100 the full control effect
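Neuro2A cells in DMEM with 0.5% FBS, overnight at 37 deg C, given compound at single 50 µM final, then IGF (6 nM final) for 20 min at 37 deg C. Lysed; phospho-Akt Ser473 by HTRF after 24 h, 665/615 ratio.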
Numbers without * were called inactive; i = inactive; ? = inconclusive; nt = no result shown; [ ] = another dose, or the depositor's remark. Unless noted, the call rests on the fitted dose curve; in most records, active means well fitted curve in the direction sought with a large enough effect; inconclusive means small, poorly fitted or top-dose-only effect, or another doubt; inactive means no such curve, though single readings can be large; an effect the other way counts as inactive or inconclusive.

SMILES | Vif-A3G inh | Vif-APOBEC3F blk | LDHA inh | PINK1 expr mod | Glioma ERSR ind | Akt phos inh
FC(F)C(F)(F)Oc1cccc(Nc2nccn3c(-c4ccc5ccccc5c4)cnc23)c1 | -3% | nt | -79* | 0% | 1% | i
CCOc1cc(C2C3=C(CCCC3=O)OC3=C2C(=O)CCC3)cc(Br)c1OCC(=O)O | nt | nt | -33* | nt | nt | nt
N#C/C(=C\c1ccc(N2CCOCC2)o1)c1nc2ccccc2[nH]1 | 2% | ? | 15 | 14µM* | -10% | i
Cc1ccc(NC(=O)c2ccc(NCCN)c([N+](=O)[O-])c2)cc1 | -1% | 0% | -2 | 7% | 2% | i
CCOC(=O)c1cccc(NC(=O)Nc2cccc(F)c2C)c1 | nt | nt | 12 | nt | nt | nt
CN(c1ccc(F)cc1)S(=O)(=O)c1ccc2[nH]cc(C(=O)O)c(=O)c2c1 | -1% | 6% | -30* | 3% | -4% | i
O=C(N/N=C/c1cnc(N2CCCCC2)s1)c1ccc(Cl)cc1 | 4% | -1% | 0 | 28µM* | 3% | i
COc1ccccc1/C=N/NC(=O)c1cc2c(OC)c(OC)ccc2[nH]1 | ? | 0% | 1 | 5% | -3% | i
CC(=O)c1ccc(OCCCN2CCCCC2)cc1 | 0% | 5% | -32* | -3% | -1% | i
Cc1c(NC(=O)c2cc(-c3cccs3)on2)c(=O)n(-c2ccccc2)n1C | 0% | -17% | -13 | -1%[38.3 µM] | 3% | -83%*
CC(C)OCCCNc1nc2ccccc2nc1NS(=O)(=O)c1ccccc1 | nt | nt | 4 | nt | nt | nt
CC1CC(C)CN(CCOc2cccc(Cl)c2Cl)C1 (stereo not drawn) | -5% | -7% | -12 | 10% | -5% | i
Cc1ccc(C)c(C(=O)COC(=O)c2cc(C)nc3ccccc23)c1 | nt | nt | 11 | nt | nt | nt
CCn1cc(C(=O)O)c(=O)c2cc(F)c(N/N=C/c3ccccc3[N+](=O)[O-])cc21 | 3% | 3% | -2 | 40µM* | -5% | i
COc1cc(CC(=O)NC2CCC(C)CC2)cc(OC)c1OC (stereo not drawn) | nt | nt | 12 | nt | nt | nt
CCN(CC)S(=O)(=O)c1cccc(NC(=O)CN2c3cccc4cccc(c34)S2(=O)=O)c1 | nt | nt | 11 | nt | nt | nt
COc1ccc(OC)c(NC(=O)Cn2c(CCC(=O)O)ccc2-c2cccs2)c1 | -1% | -9% | -7 | -3% | 4% | -119%*
CCCN(Cc1ccccc1)C(=O)c1cc2ccccc2oc1=O | nt | nt | 7 | nt | nt | nt
CCOC(=O)c1c2c3c(cccc3n(C)c1=O)C(=O)c1ccccc1-2 | -4% | 5% | 1 | -1% | -1% | i
Cc1ccc(OCCOCCN2CCCCC2)c([N+](=O)[O-])c1 | 0% | 10% | -6 | 0% | -3% | i
CCC(=O)N/N=C(/C)c1ccccc1 | nt | nt | -8 | nt | nt | nt
COC(=O)c1ccc(COc2ccc3c(C)c(Cc4ccccc4)c(=O)oc3c2)o1 | nt | nt | 3 | nt | nt | nt
Cc1ccccc1COC(=O)CCCC1=NS(=O)(=O)c2ccccc2N1 | -1% | 3% | -3 | 1% | -4% | i
CCOC(=O)C(CC)Oc1ccc2c(=O)c(Oc3ccccc3Br)coc2c1 (stereo not drawn) | nt | nt | -31* | nt | nt | nt
COc1ccc(/C=N/NC(=O)c2[nH]nc3c2CCc2ccccc2-3)cc1OC | 3.2µM* | -4% | 0 | 7% | 2% | i
SMILES | Vif-A3G inh | Vif-APOBEC3F blk | LDHA inh | PINK1 expr mod | Glioma ERSR ind | Akt phos inh
O=C(CSc1nc2ccccc2c(=O)[nH]1)N1CCN(S(=O)(=O)c2ccccc2)CC1 | 0% | -17% | 2 | 0%[38.3 µM] | -5% | -84%*
CN1CCC(N(C)CC(=O)Nc2ccc3c(c2)OC(F)(F)O3)CC1 | 0% | -16% | -34* | 0% | -6% | i
O=C1/C(=C\c2ccc(O)c(O)c2)SC(=S)N1Cc1ccccc1 | 22µM* | ? | 13 | 7% | -5% | i
O=C(CCCSc1ccccc1)Nc1nc(-c2ccccn2)cs1 | 1% | -4% | 2 | 5% | -6% | -106%*
CC(Nc1oc(-c2ccc(COc3ccccc3)o2)nc1C#N)c1ccccc1 (stereo not drawn) | -15% | 10µM* | 1 | 3% | -4% | nt
Fc1ccc(CNCCOc2ccccn2)cc1 | nt | nt | 11 | nt | nt | nt
COc1ccc(CNC(=O)COCC(=O)N2CCN(c3ccccc3)CC2)cc1 | nt | nt | -9 | nt | nt | nt
CCN(CC)c1nc(SC)nc(-c2ccc(Cl)cc2)c1C#N | nt | nt | -3 | nt | nt | nt
CCOC(=O)N1CCc2c(sc3c2C(=O)NC(c2ccc(N(C)C)cc2)N3)C1 (stereo not drawn) | ? | 11µM* | 13 | 8% | 0% | nt
CC(C)n1nc(C(=O)NCC2CCOC2)c2ccccc2c1=O (stereo not drawn) | nt | nt | -8 | nt | nt | nt
CC(=O)Nc1ccccc1-c1nn[nH]n1 | 0% | -4% | -5 | 2% | -3% | -101%*
CCCCN(C)Cc1ccccc1OC | nt | nt | -4 | nt | nt | nt
O=C(O)C1CCCCN1c1ccccc1[N+](=O)[O-] (stereo not drawn) | -2% | nt | 0 | 0% | -3% | i
c1ccc(CCNc2nc(-c3ccccn3)nc3ccccc23)cc1 | 0% | -27% | -3 | 40µM* | -5% | i
Cc1ccc(-c2cc(C(=O)Nc3ccc(F)cc3)c3ccccc3n2)o1 | nt | nt | 6 | nt | nt | nt
COc1ccc(CCNC(=O)C2CCN(S(C)(=O)=O)CC2)cc1OC | 1% | -2% | 5 | 0%[38.3 µM] | -2% | i
Cc1cc(C)c(S(=O)(=O)/N=C2/C=C(Sc3ncn[nH]3)C(=O)c3ccccc32)cc1C | ? | 7.1µM* | 39 | 1% | -16% | i
CC1CCCCN1CC(=O)Nc1ccc2c(c1)OC(F)(F)O2 (stereo not drawn) | -3% | 2% | -6 | 6% | -3% | i
Cc1ccc(CNC(=O)c2ccc(Cn3c(=O)c4ccccc4n(CC(=O)Nc4ccc(C)cc4)c3=O)cc2)cc1 | -6% | -8% | -12 | 3% | -3% | nt
COC(=O)CC(NC(=O)Cc1c(F)cccc1Cl)c1cccs1 (stereo not drawn) | nt | nt | 0 | nt | nt | nt
Cc1cccc(NC(=O)C(C)OC(=O)c2ccccc2NS(=O)(=O)c2cc(C)c(C)c([N+](=O)[O-])c2)c1 (stereo not drawn) | -6% | 0% | 0 | 20µM* | -7% | i
O=C1CCC/C(=N/NC(=O)c2cc(-c3ccc(Cl)cc3)nc3ccccc23)C1 | nt | nt | 9 | nt | nt | nt
COc1ccc(N2CCN(CCCNC(=O)CN3CCN(Cc4ccccc4C)C3=O)CC2)cc1 | 1% | -7% | -2 | 1% | -3% | -111%*
